Screening data as filed in PubChem.
A selection: hits, their analogues and other compounds. The true share with any hit is near 2.4%.
D2 antag – D2 dopamine receptor (human) antagonism; AID 485344; HEK293 TREx D2 cells, calcium flux, dopamine EC80; hit rate 2% among 340,000; inhibition, % at 10 µM; in the data active means inhibition above about 30%; inactive means below that, where a call was filed; further: 0% is about no effect
Target sequence (P14416 whole entry, looked up): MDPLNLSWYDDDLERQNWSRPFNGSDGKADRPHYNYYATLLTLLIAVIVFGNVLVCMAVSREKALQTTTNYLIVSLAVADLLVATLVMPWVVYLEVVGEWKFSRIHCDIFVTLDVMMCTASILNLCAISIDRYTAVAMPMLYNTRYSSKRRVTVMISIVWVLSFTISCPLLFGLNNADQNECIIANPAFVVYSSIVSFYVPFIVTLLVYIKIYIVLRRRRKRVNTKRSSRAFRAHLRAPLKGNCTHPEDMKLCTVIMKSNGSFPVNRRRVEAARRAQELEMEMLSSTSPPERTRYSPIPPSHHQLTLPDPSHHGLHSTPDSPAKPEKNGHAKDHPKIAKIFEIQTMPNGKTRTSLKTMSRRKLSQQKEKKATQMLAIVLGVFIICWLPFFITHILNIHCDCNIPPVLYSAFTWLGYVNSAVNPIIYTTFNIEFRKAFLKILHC
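Cells plated overnight at 30 C with tetracycline; no-wash calcium dye, 30–90 min RT; 10 s baseline; compound pinned; 180 s read; EC80 dopamine added; another 180 s read.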
D2 ag-1 – D2 dopamine receptor (human) agonism; P14416; HEK293 T-REx D2 cells, calcium flux agonist mode; activation, % at 2 µM; hit rate 0.53% among 340,000; AID 485358;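 active means activation over 3 SD above normal in the single-dose calcium agonist read, cut at about 30% in these data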; further: 0% is about no effect
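Calcium-flux readout, 1 cycle/sec over 180 s following compound pin transfer, in inducible HEK293 Trex D2 cells (force-coupled); dopamine controls included. Positive calcium responses during this window marked compounds as potential agonists.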
D2 ag-2 – agonists of human D2 dopamine receptor (beta-arrestin); activation, % (test concentration not listed); DiscoveRx PathHunter D2 beta-arrestin, luminescence, 90 min; 100% = 57 uM dopamine signal; hit rate 0.084% among 360,000; AID 624465; P14416; in the data active means activation above about 40%; inconclusive means between about 15% and that limit
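DiscoveRx PathHunter D2 beta-arrestin cells (2,100/well) attached overnight, then compound-stimulated 90 min at 37 C in HBSS/10 mM HEPES/0.1% Tween-20 buffer; beta-galactosidase complementation read by luminescence after 1 h at ambient temperature. Dopamine 57 uM final (EC100) as control.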
D2 PAM-1 – potentiates the human D2 dopamine receptor allosterically. AID 624464. P14416. hit rate 0.23% among 360,000. potentiation, % (test concentration not listed). DiscoveRx D2 beta-arrestin cells, luminescence, 90 min; 100% = 57 uM dopamine signal; in the data active means potentiation above about 50%; inconclusive means mostly about 30% to 49%
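D2 cells co-treated with compound plus 50 nM dopamine (EC20) for 90 min at 37 deg C to detect potentiation. Beta-arrestin recruitment was read as enzyme-fragment luminescence after 1 h at ambient temperature. Full response was set by 57 uM dopamine.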
D2 PAM-2 – positively modulates the human D2 dopamine receptor allosterically. P14416. potentiation, % at 10 µM. HEK293 T-REx D2, calcium flux, EC20 dopamine potentiation. hit rate 0.34% among 340,000;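 active means potentiation over 3 SD above the plate norm, cut at about 30% in these data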; further: 0% is about no effect
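Tetracycline-induced Hek293 Trex D2 cells, force-coupled to calcium, loaded with no-wash calcium dye. Compound added with 180 s kinetic read for agonism, then EC20 dopamine and a further 180 s read for potentiation.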
D3 ag – confirmation of human D3 dopamine receptor agonists, beta-arrestin | shares compounds with D2 ag-1 | DiscoveRx D3 beta-arrestin cells, luminescence, 90 min | Potency, µM (titrated, usually from 76.9 µM), without a hit: at the highest dose activation, actives largely listed as activators | hit rate 4% among 2,300;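 further: potency means the concentration at half of the fitted maximal effect; 100% = dopamine control response; nearly all actives have a fitted effect of over 70% in size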
D2 ag-3 – D2 receptor agonism, beta-arrestin counterscreen; shares compounds with D2 ag-1; DiscoveRx PathHunter D2 beta-arrestin, luminescence, 90 min; response scale: percent relative to full dopamine signal; Potency, µM (doses to about 76.9 µM), for inactives: at the highest dose activation, actives largely listed as activators; hit rate 5.9% among 2,300; AID 720507; further: potency means the concentration at half of the fitted maximal effect; % of control where 0% means no effect; nearly all actives have a fitted effect of over 70% in size
* marks the source's active call; other numbers are inactive results. Unless noted, the call rests on the fitted dose curve; in most records, active means well fitted activation curve with a large enough effect; inconclusive means small, poorly fitted or top-dose-only effect; inactive means flat fitted curve, though single readings scatter.

How did CC(CCN1CCN(c2ccccn2)CC1)c1ccccc1 (configuration not stated) do in these assays?
D2 antag: 62.7*; D2 ag-1: 73.7*; D2 ag-2: inconclusive; D2 PAM-1: 4.4; D2 PAM-2: -19.3; D3 ag: inconclusive; D2 ag-3: inconclusive

What do the screens show for `CC(=O)N1CCC(N2CCN(c3ccccc3F)CC2)CC1`?
D2 antag: 71.4*; D2 ag-1: 75.0*; D2 ag-2: 40.9*; D2 PAM-1: 2.3; D2 PAM-2: -20.1; D3 ag: inconclusive; D2 ag-3: inconclusive

How did CC(C)C(=O)Nc1sc2c(c1C(N)=O)CCN(Cc1ccccc1)C2 do in these assays?
D2 antag: 25.6; D2 ag-1: 2.6; D2 ag-2: -7.1; D2 PAM-1: -12.0; D2 PAM-2: -18.3

How did Fc1ccccc1N1CCN(Cc2cccnc2)CC1 do in these assays?
D2 antag: 67.7*; D2 ag-1: 73.4*; D2 ag-2: inconclusive; D2 PAM-1: 1.4; D2 PAM-2: -21.3; D3 ag: inconclusive; D2 ag-3: inconclusive

How did O=C(O)c1ccc(CNCc2ccccc2Cl)s1 do in these assays?
D2 ag-1: 0.2; D2 PAM-2: 0.4

What do the screens show for `C=C(C)C(=O)Nc1nnc(-c2ccccc2C)s1`?
D2 antag: 52.4*; D2 ag-1: -0.4; D2 ag-2: -1.0; D2 PAM-1: -23.2; D2 PAM-2: 10.3; D3 ag: -4.9%; D2 ag-3: -3.8%

How did CCOc1ccc(S(=O)(=O)N2CCN(c3cccc(C(F)(F)F)c3)CC2)cc1OCC do in these assays?
D2 ag-1: 1.0; D2 PAM-2: 6.7

How did c1ccc(N2CCN(Cc3cn4cccnc4n3)CC2)cc1 do in these assays?
D2 antag: 48.5*; D2 ag-1: 53.0*; D2 ag-2: 0.0; D2 PAM-1: -4.5; D2 PAM-2: -24.0; D3 ag: 1.3%; D2 ag-3: 23.2%

What do the screens show for `CCOc1ccc(C(=O)C(CCC(CN(C)C)C(=O)c2ccc(OCC)cc2)CN(C)C)cc1` (configuration not stated)?
D2 antag: 37.0*; D2 ag-1: 2.5; D2 ag-2: -1.3; D2 PAM-1: -10.6; D2 PAM-2: 16.3; D3 ag: -16.6%; D2 ag-3: -3.3%

What do the screens show for `Cc1ccc(S(=O)(=O)N(C)S(=O)(=O)c2ccc(C#N)cc2)cc1`?
D2 antag: -28.5; D2 ag-1: 0.5; D2 PAM-2: 8.0

Results for c1ccc(CCCN2CCN(c3ccccc3)CC2)cc1 ?
D2 antag: 78.9*; D2 ag-1: 13.1; D2 ag-2: 12.1; D2 PAM-1: -5.5; D2 PAM-2: -24.7; D3 ag: 4.7%; D2 ag-3: 13.5%

What do the screens show for `CCOc1ccc(N2C(=O)CC(NC3CCN(C(=O)c4ccc(F)cc4)CC3)C2=O)cc1` (configuration not stated)?
D2 antag: 37.9*; D2 ag-1: 0.3; D2 ag-2: -1.5; D2 PAM-1: 13.4; D2 PAM-2: 2.1; D3 ag: 4.3%; D2 ag-3: -1.2%

How did CC(O)CNCCOc1ccccc1-c1ccccc1 (configuration not stated) do in these assays?
D2 antag: 57.8*; D2 ag-1: 57.9*; D2 ag-2: 1.8; D2 PAM-1: -11.7; D2 PAM-2: -24.0; D3 ag: -9.9%; D2 ag-3: 11.8%

How did Oc1cc2c(cc1CN1CCN(c3ncccn3)CC1)OCO2 do in these assays?
D2 antag: 83.4*; D2 ag-1: 85.5*; D2 ag-2: 96.2*; D2 PAM-1: inconclusive; D2 PAM-2: -26.8; D3 ag: inconclusive; D2 ag-3: 0.562µM*

Results for Cc1ccc(-n2c(=O)c3c(c4cc(C)ccc4n3C)n(CC(=O)Nc3cc(C)cc(C)c3)c2=O)cc1 ?
D2 ag-1: -1.2; D2 PAM-2: -4.0

Results for COc1ccc(CCNC(=O)CSc2cn(Cc3cccc(C)c3)c3ccccc23)cc1OC ?
D2 antag: -5.2; D2 ag-1: 57.9*; D2 ag-2: -1.9; D2 PAM-1: -3.7; D2 PAM-2: -15.1; D3 ag: -8.1%; D2 ag-3: 0.6%

Results for CSc1nc2ccc(NC(=O)c3ccc(=O)[nH]c3)cc2s1 ?
D2 antag: -4.4; D2 ag-1: 49.4*; D2 ag-2: 5.2; D2 PAM-1: -5.8; D2 PAM-2: -16.6; D3 ag: -7.3%; D2 ag-3: 0.9%

How did CCOC(=O)c1c(NC(=O)/C=C/c2ccc(OCC)c(OC)c2)sc2c1CCC2 do in these assays?
D2 ag-1: 1.6; D2 PAM-2: 7.1

What do the screens show for `COc1ccccc1N(CC(=O)NCCSCc1ccc(C)cc1)S(=O)(=O)c1ccccc1`?
D2 antag: 25.1; D2 ag-1: 1.6; D2 ag-2: 4.5; D2 PAM-1: 1.3; D2 PAM-2: 13.7; D3 ag: -3.0%; D2 ag-3: 5.6%

What do the screens show for `CCOC(=O)c1ccc(NC(=O)c2cc3c(n(-c4ccc(C)cc4)c2=O)CC(C)(C)CC3=O)cc1`?
D2 ag-1: -2.3; D2 PAM-2: 12.4

What do the screens show for `O=C(NC1CCCC1)C1CCC(CNS(=O)(=O)c2ccc(F)cc2)CC1` (configuration not stated)?
D2 antag: 15.2; D2 ag-1: -1.5; D2 ag-2: -2.1; D2 PAM-1: -1.8; D2 PAM-2: 7.0; D3 ag: -8.6%; D2 ag-3: -0.1%

Results for N#Cc1c(/N=C/c2ccc(-c3ccccc3C(=O)O)o2)sc2c1CCCC2 ?
D2 antag: -13.4; D2 ag-1: 65.8*; D2 ag-2: 13.7; D2 PAM-1: 14.4; D2 PAM-2: -10.9; D3 ag: inconclusive; D2 ag-3: inconclusive

Results for CN(C)c1ccc(CNC(=O)CN2C(=O)CCn3nc(-c4cn(C)c5ccccc45)cc32)cc1 ?
D2 ag-1: -0.5; D2 PAM-2: 5.9

Results for Nc1ncnc2c1ncn2C1OC(C(=O)NC2CC2)C(O)C1O (configuration not stated) ?
D2 antag: 5.7; D2 ag-1: -0.4; D2 ag-2: 1.0; D2 PAM-1: -4.9; D2 PAM-2: 19.6; D3 ag: 2.1%; D2 ag-3: -6.7%

What do the screens show for `CSc1cccc(NC(=O)N2CCN(c3cc(-c4noc(C)n4)ccc3C)CC2)c1`?
D2 ag-1: 0.6; D2 PAM-2: -1.6
